Measured values reported in PubChem BioAssay AID778 (Sanford-Burnham Center for Chemical Genomics, 2007).
Screen size: about 96,000 compounds; about 20,000 (21%) were called active. These entries were drawn from the full list. Values without a mark were called inactive.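 Rule for the calls: active = CYP2C19 inhibition above a set limit at 5 µM in the primary screen (cut at about 50% in these data); inactive = the rest.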

What follows are molecules tested against Cytochrome P450 2C19 (Homo sapiens) (UniProt P33261) (assay: blockers of cytochrome P450 2C19 activity – biochemical, luminescence, ADME assay, primary screen (AID 778;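 note: plate controls were negative control wells for no effect and 2.5 mM tranylcypromine positive control for full effect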)). Conditions: CYP2C19 Supersomes, luciferin-H EGE luminescence, 30 min; at 5 µM; hits give high values.
Sequence of Cytochrome P450 2C19 (Homo sapiens) (P33261 whole entry, looked up): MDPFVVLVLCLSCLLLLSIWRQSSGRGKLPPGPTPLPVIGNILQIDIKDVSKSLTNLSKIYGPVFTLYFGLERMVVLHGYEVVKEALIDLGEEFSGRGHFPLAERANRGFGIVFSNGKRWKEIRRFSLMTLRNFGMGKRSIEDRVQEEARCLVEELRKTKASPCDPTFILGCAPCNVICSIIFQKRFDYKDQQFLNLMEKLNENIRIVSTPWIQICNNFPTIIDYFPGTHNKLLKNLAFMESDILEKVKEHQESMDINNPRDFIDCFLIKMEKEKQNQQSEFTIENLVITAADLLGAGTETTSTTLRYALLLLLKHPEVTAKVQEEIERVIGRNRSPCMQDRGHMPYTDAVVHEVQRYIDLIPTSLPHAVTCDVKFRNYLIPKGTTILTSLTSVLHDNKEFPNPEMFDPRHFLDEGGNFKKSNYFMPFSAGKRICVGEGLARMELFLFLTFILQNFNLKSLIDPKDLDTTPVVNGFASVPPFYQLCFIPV

| Compound | inhibition |
| --- | --- |
| CCN(C(=O)CSc1ncn[nH]1)c1cccc2ccccc12 | 63.2% (active) |
| Fc1ccccc1OCCSc1nc2ccccc2o1 | 46.8% |
| COc1ccc(-n2nnc3c(=O)n(CC(=O)N4CCC(Cc5ccccc5)CC4)cnc32)cc1 | 4.8% |
| COc1ccc(C(=O)CN2C(=O)NC(C)(c3ccc(C)cc3)C2=O)cc1OC (centres undefined) | 1.3% |
| CCN1CCN(C(c2cccnc2)c2cc(Cl)c3cccnc3c2O)CC1 (centres undefined) | 17.2% |
| Cc1c(-c2ccccc2)cn2c1-c1ccc(C)n1CC2 | 1.7% |
| O=S(=O)(NCc1cccnc1)c1ccc(Br)s1 | 60.4% (active) |
| C=CCn1c(N)c(C(=O)OCC(C)C)c2nc3ccccc3nc21 | 18.5% |
| COc1cc(C2C(C(=O)Nc3ccccc3OC)=C(C)Nc3ncnn32)ccc1O (centres undefined) | -5% |
| Cc1ccccc1-n1nc(C)c2cc(C(=O)NC3CC3)sc21 | 61.4% (active) |
| COC(=O)c1c(CCl)noc1C(=O)NC(C)C | 10.5% |
| COC(=O)c1cc(S(=O)(=O)NC2CCN(Cc3ccccc3)CC2)cn1C | 0.8% |
| O=C1N=C2SCCN2/C1=C\c1c(Cl)cccc1Cl | 11.1% |
| COc1cc(C2C(C#N)=C(N)Oc3n[nH]c(-c4ccccn4)c32)cc(OC)c1OC (centres undefined) | 1.9% |
| CCn1c(SCC(=O)Nc2cc(C)c(Cl)cc2OC)nnc1-c1ccco1 | 70.6% (active) |
| CC(=O)c1ccc2c(ccc3ccccc32)c1 | 35% |
| CCC(=O)Nc1ccc(C(=O)Nc2cccc(OC)c2)cc1 | -0.7% |
| CCOc1ccc(NC(=O)N(CCC(C)C)C(C)c2ccco2)cc1 (centres undefined) | 24.3% |
| Cn1c(=O)c2c(SCC(=O)N3CCOCC3)nc(C3CC3)nc2n(C)c1=O | 8.8% |
| CCCn1nnnc1NC(=O)COc1ccc(Cl)cc1C | 70.2% (active) |
| COC(=O)[C@@H](NC(=O)NCc1cccc(OC)c1)C(C)C | 5.8% |
| C=CCNC(=O)c1cc2nc(C3CC3)cc(C(F)F)n2n1 | 51.2% (active) |
| CCOCCCNC(=O)Cc1cc(=O)[nH]c(=O)[nH]1 | -18.9% |
| CCN1CCN(Cc2nc3c(c(=O)n(C)c(=O)n3C)n2CC(=O)c2ccccc2)CC1 | 4.3% |
| CC1(C)CC(=O)C(C=NCCN2CCN(C(=S)Nc3cccc(Cl)c3)CC2)=C(O)C1 | 60.5% (active) |

| Compound | inhibition |
| --- | --- |
| CC(C)Oc1ccc(CCc2n[nH]c(=S)n2Cc2ccccc2)cc1 | 16.7% |
| OC(CN1C2=NCCCN2c2ccccc21)c1ccc(Br)cc1 (centres undefined) | 11.9% |
| CC(C)CC(=O)Nc1cc(C(F)(F)F)ccc1N1CCOCC1 | 32.1% |
| CCC(=O)NC(NCC1CCCO1)C(Cl)(Cl)Cl (centres undefined) | 8.6% |
| CC(C)C(=O)Nc1cccc(NC(=S)NC(=O)C(c2ccccc2)c2ccccc2)c1 | 18.9% |
| CSc1ccc(NC(=O)N2CC(C)OC(C)C2)cc1 (centres undefined) | 14.4% |
| COC(=O)c1ccc(C(=O)Nc2cc(Cl)ccc2Cl)cc1NC(=O)c1ccccc1C | 4.7% |
| COC(=O)c1ccccc1NC(=O)CN(Cc1ccccc1)S(C)(=O)=O | 17.1% |
| Nc1cc(OC(=O)c2ccccc2Br)nn1S(=O)(=O)c1ccccc1 | 12.4% |
| O=c1c2ccccc2nnn1CSc1nc2sc3c(c2c(=O)n1CC1CCCO1)CCC3 (centres undefined) | 56.4% (active) |
| CCOC(=O)C(CC)Sc1ncnc2c1nnn2-c1ccc(F)cc1 (centres undefined) | 10.5% |
| CCN(CC)CCNC(=O)C1c2ccccc2C(=O)N(C)C1c1cn(C)c2ccccc12 (centres undefined) | -5.9% |
| CN(C)c1ccnc(Oc2ccc(F)cc2)c1C#N | 32.1% |
| CC(Sc1nncs1)C(=O)NCc1ccc2c(c1)OCO2 (centres undefined) | 75.7% (active) |
| COc1ccccc1NC(=O)[C@H](COCc1ccccc1)NC(=O)OC(C)(C)C | 54.6% (active) |
| CCn1cc(C(=O)NCc2ccc(OC)cc2OC)c(=O)c2ccc(C)nc21 | 66.3% (active) |
| CCOC(=O)c1sc(NC(=O)CCN2CCOCC2)c(C(=O)OCC)c1C | 35.2% |
| COCC(=O)Nc1nnc(COc2ccccc2)s1 | -3% |
| CC1Cc2cc(/C(O)=C3\C(=O)C(=O)N(CCN4CCOCC4)C3c3ccccc3F)ccc2O1 (centres undefined) | -2.6% |
| COCCNCCOCCOc1cccc(OC)c1 | 10.2% |
| CCCCCCNC(=O)CSc1nccn1Cc1ccccc1 | 37.7% |
| N#Cc1ccsc1NC(=O)CN1CCCCC1 | -6.2% |
| O=C(CCCn1c(=O)oc2ccccc21)Nc1cccnc1 | 24.5% |
| c1ccc2cc(OCCN3CCCC3)ccc2c1 | 4.2% |
| Cc1ccc2cccc(O)c2[n+]1[O-] | 1.9% |

| Compound | inhibition |
| --- | --- |
| CC(=O)Nc1ccc(S(=O)(=O)Nc2cccc(NC(=O)C(C)(C)C)c2)cc1 | 32.2% |
| CCOC(=O)c1cc(NC(=O)c2ccc(Cl)cc2)c(=O)oc1-c1ccccc1 | 6.8% |
| CC(C)OC(=O)c1sc2nc3c(cc2c1N)C(=O)CCC3 | 7.1% |
| O=C(/C=C/Nc1ccccc1OC(F)(F)F)C(F)(F)F | 18% |
| CC(C)(C)c1cc(CN2CCN(CCC#N)CC2)cc(C(C)(C)C)c1O | -2.1% |
| CCn1c(SCC(=O)Nc2nc(C)cs2)nnc1C(C)NC(=O)c1ccccc1 (centres undefined) | 8.1% |
| CCC(=O)Nc1cccc(NC(=O)CSc2nnc(-c3ccc(NS(C)(=O)=O)cc3)n2C)c1 | 23.6% |
| CCCOc1ccc(Cn2c(O)cc(=O)[nH]c2=O)cc1 | -7.8% |
| Cc1cc(NC(=O)CSc2nnc(-c3ccc(Cl)s3)o2)no1 | 32.4% |
| CCCCc1nc2ccccc2c(=O)n1NC(=O)c1c(O)c2cccc3c2n(c1=O)CC3 | 8% |
| Cc1cc(C(=O)Nc2c(C)n(C)n(-c3ccccc3)c2=O)cs1 | -14% |
| COc1ccc(CC(=O)Nc2ccc3c(c2)CCC3)cc1S(=O)(=O)N1CCOCC1 | 54.5% (active) |
| Cc1cc(C)cc(NS(=O)(=O)c2ccc(Oc3ncc(C(F)(F)F)cc3Cl)cc2)c1 | 9.5% |
| CCC(=O)c1ccc(OCC(O)CN2CC(C)OC(C)C2)cc1 (centres undefined) | 39.4% |
| CSc1sc(C)cc1C1C(C#N)=C(N)N(c2cccnc2)C2=C1C(=O)CCC2 (centres undefined) | 29.4% |
| COc1cccc(N2C(=O)CC(N3CCN(S(=O)(=O)c4ccccc4)CC3)C2=O)c1 (centres undefined) | 1.5% |
| Cc1ccccc1NC(=O)c1ccccc1 | -2% |
| CC(C)[C@H](NC(=O)Nc1ccc(S(N)(=O)=O)cc1)C(=O)O | -1.3% |
| CCn1nnc(NC(=O)c2cc(Cl)c(OC)c(Cl)c2)n1 | 61.3% (active) |
| CCOC(=O)C1CCCN(C(=O)c2ccc(CS(=O)(=O)c3ccc(Br)cc3)o2)C1 (centres undefined) | 34.7% |
| CC1(C)Oc2ccc(C(=O)N3CCOCC3)cc2N(CC(=O)Nc2ccccc2)C1=O | 30.3% |
| Cc1csc(NC(=O)NC2(C(F)(F)F)Oc3ccccc3O2)n1 | -13.3% |
| CCOC(=O)c1oc2ccccc2c1NC(=O)c1cccs1 | 5.8% |
| O=C(CN1CCOCC1)Nc1cc(Cl)ccc1Cl | 48.8% |
| COc1ccc(Nc2ncc(C(=O)N3CCN(c4ccccc4OC)CC3)c3ccccc23)cc1 | 51.6% (active) |

| Compound | inhibition |
| --- | --- |
| CCOc1ccc(N=C2SC(C(=O)O)CC(=O)N2C)cc1 (centres undefined) | 1.7% |
| O=C(N/N=C/c1ccsc1)c1cc(O)cc(O)c1 | 7% |
| COCCOC(=O)C1=C(C)NC(=O)CC1c1cc2c(cc1Br)OCO2 (centres undefined) | 83.7% (active) |
| Cc1ccc(NS(=O)(=O)c2c(C)[nH]c(=O)[nH]c2=O)cc1C | 1.6% |
| CC1CCCC(C)N1CCCNC(=O)c1cc2c(=O)n(C)c3ccccc3c2n1C (centres undefined) | -9.2% |
| Cc1ccc(C2CC(=O)NC(SCC(=O)OCc3ccccc3)=C2C#N)o1 (centres undefined) | 82.5% (active) |
| Cc1cccc(C)c1N1CCN(S(=O)(=O)N2CCOCC2)CC1 | 22.7% |
| CCOC(=O)CCC(=O)OCC(=O)NC(C)C1CC2CCC1C2 (centres undefined) | 10.6% |
| CCCSC1=C(C#N)C(c2ccccc2C)C(C(=O)OC)C(=O)N1 (centres undefined) | 41% |
| Cc1ccc(-n2nc(N)c3c(=O)oc(N(C)C)nc32)cc1 | 17.8% |
| COc1cccc(NC(=O)c2nn(C34CC5CC(CC(C5)C3)C4)cc2[N+](=O)[O-])c1 | 9.7% |
| COc1cccc(/C=N\Nc2nncc(-c3ccccc3)n2)c1 | -7% |
| COc1cccc(N2C(=O)C3CCCN3C2c2ccc(F)cc2)c1 (centres undefined) | -0.1% |
| CC(C)Cc1oc(C(=O)O)cc1CN | 4.2% |
| O=C1CC(c2ccccc2)C(=O)N1c1cccc(O)c1 (centres undefined) | 60.7% (active) |
| COc1ccc(OC)c(C(=O)c2coc3ccc(O)c(CN4CCOCC4)c23)c1 | 52.4% (active) |
| COc1ccc(C(=O)NC(=O)CSc2nnc(-c3ccco3)n2-c2ccccc2)cc1 | -11.7% |
| Cc1ccc(OCC(=O)Nn2cnc3ccccc32)cc1 | 17.2% |
| O=S1(=O)CCN(Cc2ccccc2Cl)CC1 | 35.5% |
| Nc1nc(SCCOc2ccccc2)n[nH]1 | 28.3% |
| Cc1ccsc1C(C(=O)NC1CCCCC1)N(C(=O)Cc1cccs1)C1CC1 (centres undefined) | -2.9% |
| N#CC(=C1CCCC1)c1nc(-c2ccc(Cl)cc2)cs1 | 43.3% |
| O=C(NCc1ccc(Cl)cc1)c1cc(=O)nc2sc(-c3ccccc3)nn12 | 4.6% |
| O=C(CN1CCN(CC(=O)Nc2ccc3c(c2)OCO3)CC1)Nc1ccc(F)cc1 | 16.8% |
